From PubChem BioAssay (Tox21)
Results filed as inconclusive are left out. A call without a number means that no potency is given here. Where a structure was tested more than once in an assay, its records may differ in their call. Calls of active or inactive are those of the source. Unless noted, calls follow the shape of the dose curve; as a rule, active = well fitted curve in the direction sought with a large enough effect in the repeat runs; inconclusive = weak or mixed curves; inactive = no such curve, though single readings can be large; an effect the other way counts as inactive or inconclusive.

Experiments:
[1] = target: Estrogen receptor beta (Homo sapiens) (UniProt Q92731); test: qHTS assay to identify small molecule agonists of the estrogen receptor beta (ER-beta) signaling pathway (AID 1259377; active = well fitted activation curve with a large enough effect in the signal ratio in the repeat runs, not every such curve was filed as active; the % refers to the signal ratio)
How it was run: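 A UAS-controlled beta-lactamase reporter in ER-beta-UAS-bla HEK293T cells reports receptor activation. Compounds act for 16 hr at 37C in 2% charcoal-stripped serum, and a FRET substrate is read by fluorescence after 2 hours.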

[2] = target: Estrogen receptor beta (Homo sapiens) (UniProt Q92731); test: qHTS assay to identify small molecule antagonists of the estrogen receptor beta (ER-beta) signaling pathway (AID 1259378; active = well fitted inhibition curve with a large enough effect in the signal ratio in the repeat runs, not every such curve was filed as active; the % refers to the signal ratio)
How it was run: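 Antagonist mode: compounds added to beta-lactamase reporter HEK293T ER-beta-UAS cells stimulated with E2 (1nM final), 16 hr at 37C. LiveBLAzer B/G FRET substrate, 2 hours room temperature, fluorescence read-out.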

[3] = qHTS assay to identify small molecule agonists of the androgen receptor (AR) signaling pathway in the presence of an antagonist - cell viability counter screen (AID 1259379);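 also: MDA-kb2 human breast cancer cells carrying an MMTV luciferase reporter; series mostly up to about 92 µM; nearly all actives have a fitted effect of over 25% in size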
How it was run: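 Viability counter screen: CellTiter-Fluor fluorescence, measured in the same wells as the luciferase read-out. MDA-kb2 cells, 3,000/well, with nilutamide at 3.0uM final and compounds at 15 concentrations, 16 hr at 37C, 0% CO2.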

[4] = qHTS assay to identify small molecule agonists of the estrogen receptor beta (ER-beta) signaling pathway - cell viability counter screen (AID 1259380); also: nearly all actives have a fitted effect of over 30% in size
How it was run: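 Luminescence read-out (CellTiter-Glo, 30 min, room temp) taken in the same wells as the beta-lactamase reporter assay; ER-beta-UAS-bla HEK293T cells exposed to DMSO-dissolved compounds for 16 hr at 37C in 2% charcoal-stripped FBS medium.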

[5] = qHTS assay to identify small molecule antagonists of the estrogen receptor beta (ER-beta) signaling pathway - cell viability counter screen (AID 1259382);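 also: HEK293T cells carrying ER-beta-UAS-bla reporter stimulated with estradiol; series mostly up to about 92 µM; nearly all actives have a fitted effect of over 55% in size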
How it was run: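 Luminescent ATP read-out (CellTiter-Glo, 30 min, RT) taken in the same wells as the bla reporter assay. HEK293T ER-beta-UAS-bla cells in 2% charcoal-stripped FBS were exposed to compounds with 1nM E2 for 16 hr at 37C.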

[6] = target: Estrogen receptor (Homo sapiens) (UniProt P03372); test: qHTS assay to identify small molecule agonists of the estrogen receptor alpha (ER-alpha) signaling pathway in the presence of an antagonist (AID 1259383; calls by dose curve; also: top concentration of the series differs between compounds; nearly all actives have a fitted effect of over 15% in size)
How it was run: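 Luciferase luminescence (ONE-Glo, 30min at room temperature) measured in VM7Luc4E2 cells after 22hr compound exposure at 15 concentrations, with 10.0nM ICI-182,780 final present; cells express endogenous ER-alpha and carry four EREs upstream of luciferase.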

[7] = qHTS assay to identify small molecule agonists or antagonists of the thyroid stimulating hormone receptor (TSHR) signaling pathway - wild type cell line counter screen (AID 1259384; calls by dose curve)
How it was run: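 Counter screen in untransfected Hek293: compounds (15-point titration, triplicate) plus phosphodiesterase inhibitor Ro20-1724 added after 18 h plating; 30 min RT. Intracellular cAMP via competitive d2/cryptate immunoassay, 1 h incubation.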

[8] = target: Thyrotropin receptor (Homo sapiens) (UniProt P16473); test: qHTS assay to identify small molecule antagonists of the thyroid stimulating hormone receptor (TSHR) signaling pathway (AID 1259385; calls by dose curve; also: nearly all actives have a fitted effect of over 20% in size)
How it was run: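 Antagonist mode: compound-treated TSHR-expressing HEK293 cells were stimulated with 1.5 ng/mL TSH (final) in presence of Ro20-1724 for 30 min at RT. HTRF cAMP detection after 1 h; each compound tested at 15 concentrations, triplicate.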

[9] = qHTS assay to identify small molecule agonists of the estrogen receptor alpha (ER-alpha) signaling pathway in the presence of an antagonist - cell viability counter screen (AID 1259386);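 also: series mostly up to about 92 µM; cells exposed to compounds for 22 h at 37 °C before the viability read; nearly all actives have a fitted effect of over 30% in size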
How it was run: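 Read-out: CellTiter-Fluor fluorescence after 1hr reagent incubation, measured in the same wells as the luciferase readout. VM7Luc4E2 cells were exposed to 15 compound concentrations with 10.0nM ICI-182,780 for 22hr at 37C.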

[10] = target: Progesterone receptor (Homo sapiens) (UniProt P06401); test: qHTS assay to identify small molecule agonists of the progesterone receptor (PR) signaling pathway (AID 1346784; calls by dose curve; also: nearly all actives have a fitted effect of over 30% in size)
How it was run: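 Agonist mode, quantitative HTS format in a HEK 293T line expressing a UAS-controlled beta-lactamase reporter; 16 hr compound exposure at 37C in 2% charcoal-stripped FBS, then LiveBLAzer B/G FRET fluorescence.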

[11] = target: Progesterone receptor (Homo sapiens) (UniProt P06401); test: qHTS assay to identify small molecule antagonists of the progesterone receptor (PR) signaling pathway (AID 1346795; active = well fitted inhibition curve with a large enough effect in the signal ratio in the repeat runs, not every such curve was filed as active; the % refers to the signal ratio)
How it was run: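 HEK293T PR-UAS-bla reporter cells in charcoal-stripped serum (2%) received compound after a 6 hr settling period, followed by R5020 agonist at 1 nM final; 16 hr incubation preceded the FRET substrate step and fluorescence measurement.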

[12] = qHTS assay to identify small molecule antagonists of the progesterone receptor (PR) signaling pathway - cell viability counter screen (AID 1346798); also: series mostly up to about 92 µM; nearly all actives have a fitted effect of over 50% in size
How it was run: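 Same-well multiplex: after 16 hr at 37C with compound and R5020 stimulation, HEK293T cells carrying a UAS-bla reporter received LiveBLAzer substrate (2 hr RT), then CellTiter-Glo (30 min RT) for luminescent viability.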

[13] = qHTS assay to identify small molecule agonists of the progesterone receptor (PR) signaling pathway - cell viability counter screen (AID 1346799; calls by dose curve; also: nearly all actives have a fitted effect of over 45% in size)
How it was run: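 Counter screen for cytotoxicity: compound-treated PR-UAS-bla HEK293T cells (16 hr, 37C, 5% CO2) were assayed with CellTiter-Glo, luminescence measured after 30 min at room temperature.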

[14] = qHTS assay to identify small molecule antagonists of the TGF-beta/Smad signaling pathway - cell viability counter screen (AID 1346824); also: nearly all actives have a fitted effect of over 50% in size
How it was run: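 Cytotoxicity counter-screen run in the same wells as the beta-lactamase Smad reporter read: CellTiter-Glo luminescence after 30 min at room temperature. HEK 293T SBE-bla cells had 5 hr compound exposure at 37 C with TGF-beta1 (0.25 ng/mL stock).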

[15] = qHTS assay to identify small molecule agonists of the TGF-beta/Smad signaling pathway - cell viability counter screen (AID 1346829); also: top concentration of the series differs between compounds; nearly all actives have a fitted effect of over 45% in size
How it was run: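 Tox21 qHTS format: SBE-bla HEK 293T cells treated with DMSO-dissolved compounds for 5 hr; CellTiter-Glo luminescence after 30 min at room temperature.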

[16] = qHTS assay to identify small molecule agonists of the TGF-beta/Smad signaling pathway (AID 1346859; active = well fitted activation curve with a large enough effect in the signal ratio in the repeat runs, not every such curve was filed as active; the % refers to the signal ratio; also: potency is read from the fitted curve at half-maximal effect; as to activation: series mostly up to about 77 µM)
How it was run: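 Smad-responsive beta-lactamase reporter cells (HEK 293T) received compounds from DMSO stocks after overnight attachment, were incubated 5 hr, then treated 2 hr with FRET substrate before dual-emission fluorescence measurement (405 nm excitation).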

[17] = target: Thyrotropin-releasing hormone receptor (Homo sapiens) (UniProt P34981); test: qHTS assay to identify small molecule antagonists of the thyrotropin-releasing hormone receptor (TRHR) signaling pathway (AID 1346877; active = well fitted inhibition curve with a large enough effect in the repeat runs, not every such curve was filed as active; also: series mostly up to about 51 µM)
How it was run: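 HEK293/TRHR cells, 18 h, 37 °C; Ca2+ dye 2 h; cpd 5 min RT; TRH 1 nM final; fluorescence read 3 min, 1 s intervals; 15 concs, triplicate.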

[18] = target: Thyrotropin-releasing hormone receptor (Homo sapiens) (UniProt P34981); test: qHTS assay to identify small molecule agonists of the thyrotropin-releasing hormone receptor (TRHR) signaling pathway (AID 1346891; calls by dose curve;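 also: HEK293 cells expressing TRHR with calcium dye readout; series mostly up to about 58 µM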)
How it was run: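 Agonist-mode calcium mobilisation screen: TRHR-transfected HEK293 cells cultured overnight (18 h), dye-loaded for 2 h at 37 °C, exposed to compounds, and monitored by fluorescence for 3 min.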

[19] = Human pregnane X receptor (PXR) small molecule agonists, qHTS cell viability counter screen (AID 1346977); also: nearly all actives have a fitted effect of over 50% in size
How it was run: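 Measures live-cell protease fluorescence (CellTiter-Fluor) in PXR-Luc HepG2 cells treated 24hr with compounds at 37C. Cells had 5hr to attach before pin transfer of DMSO solutions.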

[20] = target: Androgen receptor (Homo sapiens) (UniProt P10275); test: qHTS assay to identify small molecule agonists of the androgen receptor (AR) signaling pathway in the presence of an antagonist (AID 1259381; calls by dose curve; also: nearly all actives have a fitted effect of over 15% in size)
How it was run: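 Luciferase read-out (ONE-Glo, 30min room temperature) in MDA-kb2 MMTV-reporter cells; agonist mode run in presence of AR antagonist nilutamide, 3.0uM final. Compounds tested as 15-point series, 16hr exposure at 37C, 0% CO2.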

Chain of Estrogen receptor beta (Homo sapiens) (Q92731 whole entry, looked up): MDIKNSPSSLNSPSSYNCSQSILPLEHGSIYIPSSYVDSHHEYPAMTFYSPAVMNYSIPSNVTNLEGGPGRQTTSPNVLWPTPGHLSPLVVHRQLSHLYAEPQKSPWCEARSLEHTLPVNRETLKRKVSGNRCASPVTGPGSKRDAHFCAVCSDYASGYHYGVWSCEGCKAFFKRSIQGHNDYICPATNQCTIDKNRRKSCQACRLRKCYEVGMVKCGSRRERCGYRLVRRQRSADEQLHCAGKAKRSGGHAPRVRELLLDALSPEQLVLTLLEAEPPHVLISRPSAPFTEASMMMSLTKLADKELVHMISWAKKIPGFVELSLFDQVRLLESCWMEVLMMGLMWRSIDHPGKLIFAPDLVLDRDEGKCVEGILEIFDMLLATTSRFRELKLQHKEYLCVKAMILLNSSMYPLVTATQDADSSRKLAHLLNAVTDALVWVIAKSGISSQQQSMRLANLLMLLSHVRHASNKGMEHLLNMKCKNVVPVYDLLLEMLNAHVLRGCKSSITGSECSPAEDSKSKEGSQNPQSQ
Chain of Thyrotropin receptor (Homo sapiens) (P16473 whole entry, looked up): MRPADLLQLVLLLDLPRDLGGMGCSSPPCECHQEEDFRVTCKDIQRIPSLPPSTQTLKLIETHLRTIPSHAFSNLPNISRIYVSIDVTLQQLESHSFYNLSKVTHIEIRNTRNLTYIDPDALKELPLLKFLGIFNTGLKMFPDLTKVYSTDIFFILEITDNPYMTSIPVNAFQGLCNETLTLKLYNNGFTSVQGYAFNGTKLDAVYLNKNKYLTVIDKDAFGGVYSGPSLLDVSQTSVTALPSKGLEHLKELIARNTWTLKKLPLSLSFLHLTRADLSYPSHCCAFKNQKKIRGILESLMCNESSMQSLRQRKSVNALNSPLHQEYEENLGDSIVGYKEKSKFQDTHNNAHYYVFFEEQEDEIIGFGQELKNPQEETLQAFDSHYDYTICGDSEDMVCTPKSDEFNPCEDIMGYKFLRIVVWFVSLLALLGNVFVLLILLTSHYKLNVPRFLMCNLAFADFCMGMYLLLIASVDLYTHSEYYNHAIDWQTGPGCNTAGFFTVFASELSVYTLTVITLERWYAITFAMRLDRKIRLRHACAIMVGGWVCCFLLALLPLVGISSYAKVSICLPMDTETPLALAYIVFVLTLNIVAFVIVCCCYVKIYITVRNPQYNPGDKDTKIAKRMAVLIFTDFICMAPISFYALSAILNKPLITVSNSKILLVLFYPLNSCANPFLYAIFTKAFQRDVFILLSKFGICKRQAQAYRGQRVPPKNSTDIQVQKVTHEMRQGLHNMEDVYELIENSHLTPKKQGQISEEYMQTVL
Chain of Progesterone receptor (Homo sapiens) (P06401 whole entry, looked up): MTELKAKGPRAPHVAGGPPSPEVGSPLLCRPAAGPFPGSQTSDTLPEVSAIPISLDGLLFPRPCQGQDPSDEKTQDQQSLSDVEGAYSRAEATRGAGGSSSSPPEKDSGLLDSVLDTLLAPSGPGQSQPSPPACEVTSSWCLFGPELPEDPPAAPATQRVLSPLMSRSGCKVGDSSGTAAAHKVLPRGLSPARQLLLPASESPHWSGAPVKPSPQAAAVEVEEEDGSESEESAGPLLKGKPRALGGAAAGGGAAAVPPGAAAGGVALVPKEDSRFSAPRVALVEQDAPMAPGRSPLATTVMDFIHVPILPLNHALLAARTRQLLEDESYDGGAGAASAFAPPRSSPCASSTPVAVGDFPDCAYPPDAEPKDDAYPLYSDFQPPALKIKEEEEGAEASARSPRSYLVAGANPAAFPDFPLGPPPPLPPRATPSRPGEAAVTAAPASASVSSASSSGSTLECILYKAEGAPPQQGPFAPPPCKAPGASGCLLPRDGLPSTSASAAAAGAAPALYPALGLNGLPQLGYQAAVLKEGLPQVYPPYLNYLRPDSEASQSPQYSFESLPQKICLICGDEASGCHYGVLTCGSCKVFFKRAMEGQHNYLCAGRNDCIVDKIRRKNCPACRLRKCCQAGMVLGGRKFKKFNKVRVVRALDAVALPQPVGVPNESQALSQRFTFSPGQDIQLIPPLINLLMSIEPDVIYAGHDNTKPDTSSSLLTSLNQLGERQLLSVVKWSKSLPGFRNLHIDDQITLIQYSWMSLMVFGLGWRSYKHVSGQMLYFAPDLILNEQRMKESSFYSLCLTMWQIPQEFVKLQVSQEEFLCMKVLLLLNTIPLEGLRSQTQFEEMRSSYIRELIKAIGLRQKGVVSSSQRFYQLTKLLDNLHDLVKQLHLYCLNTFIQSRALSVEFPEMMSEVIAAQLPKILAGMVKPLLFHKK
Chain of Estrogen receptor (Homo sapiens) (P03372 whole entry, looked up): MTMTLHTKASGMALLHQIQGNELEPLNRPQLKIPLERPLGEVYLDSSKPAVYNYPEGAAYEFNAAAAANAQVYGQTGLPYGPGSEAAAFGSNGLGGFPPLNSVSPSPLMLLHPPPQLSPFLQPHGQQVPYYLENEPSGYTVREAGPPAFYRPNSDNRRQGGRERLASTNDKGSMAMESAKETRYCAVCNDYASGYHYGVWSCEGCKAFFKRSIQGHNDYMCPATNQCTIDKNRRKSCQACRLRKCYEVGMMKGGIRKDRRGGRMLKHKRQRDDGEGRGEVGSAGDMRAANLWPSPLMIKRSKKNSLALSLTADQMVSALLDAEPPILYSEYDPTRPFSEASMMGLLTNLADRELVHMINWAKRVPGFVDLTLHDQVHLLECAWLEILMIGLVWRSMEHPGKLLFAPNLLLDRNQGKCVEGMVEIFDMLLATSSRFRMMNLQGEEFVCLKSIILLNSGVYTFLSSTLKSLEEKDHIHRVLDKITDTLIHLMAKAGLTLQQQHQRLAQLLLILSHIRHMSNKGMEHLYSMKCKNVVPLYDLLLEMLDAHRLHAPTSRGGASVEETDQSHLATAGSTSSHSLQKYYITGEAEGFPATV
Chain of Thyrotropin-releasing hormone receptor (Homo sapiens) (P34981 whole entry, looked up): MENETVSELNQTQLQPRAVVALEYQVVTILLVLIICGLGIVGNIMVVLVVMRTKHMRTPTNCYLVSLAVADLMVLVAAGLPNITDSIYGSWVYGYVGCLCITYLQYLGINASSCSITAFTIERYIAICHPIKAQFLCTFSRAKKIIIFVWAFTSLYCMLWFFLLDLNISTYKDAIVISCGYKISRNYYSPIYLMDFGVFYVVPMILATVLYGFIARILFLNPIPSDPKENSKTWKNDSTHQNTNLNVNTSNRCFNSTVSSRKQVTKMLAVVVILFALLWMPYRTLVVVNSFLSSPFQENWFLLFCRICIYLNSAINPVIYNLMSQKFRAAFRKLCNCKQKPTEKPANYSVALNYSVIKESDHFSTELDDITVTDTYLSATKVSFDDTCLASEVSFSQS
Chain of Androgen receptor (Homo sapiens) (P10275 whole entry, looked up): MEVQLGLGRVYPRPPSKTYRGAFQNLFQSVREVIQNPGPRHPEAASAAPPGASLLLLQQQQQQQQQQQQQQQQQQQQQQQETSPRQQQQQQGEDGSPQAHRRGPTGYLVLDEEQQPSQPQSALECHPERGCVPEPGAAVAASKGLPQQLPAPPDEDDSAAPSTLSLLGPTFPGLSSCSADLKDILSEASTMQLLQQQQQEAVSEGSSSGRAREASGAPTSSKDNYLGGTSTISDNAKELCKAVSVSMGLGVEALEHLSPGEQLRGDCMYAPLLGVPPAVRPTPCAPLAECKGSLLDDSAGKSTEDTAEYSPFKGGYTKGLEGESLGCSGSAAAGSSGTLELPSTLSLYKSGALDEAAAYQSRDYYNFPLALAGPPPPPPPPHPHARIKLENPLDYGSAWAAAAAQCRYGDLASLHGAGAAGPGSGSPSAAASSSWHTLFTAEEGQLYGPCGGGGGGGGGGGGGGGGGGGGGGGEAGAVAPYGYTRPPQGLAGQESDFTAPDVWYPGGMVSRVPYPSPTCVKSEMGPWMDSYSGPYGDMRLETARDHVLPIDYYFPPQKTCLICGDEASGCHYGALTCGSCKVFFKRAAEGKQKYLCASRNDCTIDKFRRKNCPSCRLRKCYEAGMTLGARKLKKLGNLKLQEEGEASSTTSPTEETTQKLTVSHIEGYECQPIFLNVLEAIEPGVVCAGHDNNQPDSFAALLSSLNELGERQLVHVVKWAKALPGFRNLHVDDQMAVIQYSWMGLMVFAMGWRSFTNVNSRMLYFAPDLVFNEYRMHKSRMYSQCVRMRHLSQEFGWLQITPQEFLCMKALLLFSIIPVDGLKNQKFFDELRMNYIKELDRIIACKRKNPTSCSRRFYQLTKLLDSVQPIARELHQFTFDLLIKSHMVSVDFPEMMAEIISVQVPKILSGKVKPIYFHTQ

SMILES | Potency [1] | Potency [2] | Potency [3] | Potency [4] | Potency [5] | Potency [6] | Potency [7] | Potency [8] | Potency [9] | Potency [10] | Potency [11] | Potency [12] | Potency [13] | Potency [14] | Potency [15] | Potency [16] | Potency [17] | outcome [18] | Potency [19] | outcome [20]
CC(C)Nc1nc(Cl)nc(NC(C)C)n1 | inactive | inactive | inactive | inactive | inactive | inactive | inactive | inactive | inactive | inactive | inactive | inactive | inactive | inactive | inactive | inactive | inactive | inactive | inactive | 
O=C(O)CF | inactive | inactive | inactive | inactive | inactive | inactive | inactive | inactive | inactive | inactive | inactive |  | inactive | inactive | inactive | inactive | inactive | inactive | inactive | 
CCOP(=O)(OCC)OCC | inactive | inactive | inactive | inactive | inactive |  | inactive | inactive | inactive |  | inactive | inactive | inactive | inactive | inactive | inactive | inactive | inactive | inactive | 
O=C1CCCO1 | inactive | inactive | inactive | inactive |  |  | inactive | inactive | inactive | inactive | inactive |  | inactive | inactive | inactive | inactive | inactive | inactive | inactive | inactive
ClCc1ccccn1 | inactive | inactive | inactive | inactive | inactive | inactive | inactive | inactive | inactive | inactive | inactive |  | inactive | inactive | inactive | inactive | inactive | inactive | inactive | 
Oc1ccc(Cl)cc1Cl | inactive | inactive | inactive | inactive | inactive | inactive |  |  | inactive | inactive | inactive | inactive | inactive | inactive | inactive | 48.6 µM (active) and inactive | inactive | inactive | inactive | 
COc1ccc(C=O)cc1OC | inactive | inactive | inactive | inactive | inactive | inactive |  |  | inactive | inactive |  |  | inactive | inactive | inactive | inactive | inactive | inactive | inactive | 
CC(O)CN(CC(C)O)CC(C)O (centres undefined) | inactive | inactive | inactive | inactive | inactive |  | inactive | inactive | inactive | inactive | inactive | inactive | inactive | inactive | inactive | inactive | inactive | inactive | inactive | 
